From PubChem BioAssay (NCATS)
Records with an inconclusive call do not appear. Activity calls are given as the source filed them. The call rests on the fitted dose curve; in most records, active means well fitted curve in the direction sought with a large enough effect; inconclusive means small, poorly fitted or top-dose-only effect, or another doubt; inactive means no such curve, though single readings can be large; an effect the other way counts as inactive or inconclusive.

Assay: BET inhibitor-based combinations targeting novel dependencies in MECOM-rearranged (r) AML: SET-2 cell line (AID 2202231); further: nearly all actives have a fitted effect of over 35% in size;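 on viability: plate controls were DMSO treated cells for no effect and wells without cells for full effect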
Details: SET-2 AML cells viability, CellTiter-Glo luminescence, 48 h; viability: stronger effect = lower value, concentration not given here
Summary of the method: (§1)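 Each compound was tested at eleven concentrations on cells seeded at 500/well. After two days' incubation, ATP-based luminescence reported viability; responses relative to DMSO and blank wells yielded AUC and cell-line-centred Z-AUC.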
Potency means the concentration at half of the fitted maximal effect.

Compound | Potency | viability
Clc1ccc(C(Cn2ccnc2)OCc2c(Cl)cccc2Cl)c(Cl)c1 (stereo unspecified) | 26300 nM (active) | 
Nc1ccccc1NC(=O)c1ccc(CNc2nccc(-c3cccnc3)n2)cc1 | 1660 nM (active) | 
CC[C@H](Nc1ncnc2nc[nH]c12)c1nc2cccc(F)c2c(=O)n1-c1ccccc1 |  | 94.4% (inactive)
COc1ccc2[nH]c(S(=O)Cc3ncc(C)c(OC)c3C)nc2n1 (stereo unspecified) |  | 109% (inactive)
C[C@@H]1O[C@@H](O[C@@H]2\C=C/C=C\C=C/C=C\C[C@H](C)OC(=O)/C=C\[C@H]3O[C@@H]3C[C@H](O)C[C@]3(O)C[C@@H](O)[C@@H](C(=O)O)[C@H](C2)O3)[C@H](O)[C@H](N)[C@@H]1O |  | 112% (inactive)
C[C@H](Nc1ncnc2nc[nH]c12)c1cc2cccc(Cl)c2c(=O)n1-c1ccccc1 | 18600 nM (active) | 
COc1cccc2nc(-c3cccs3)nc(NN3C(=O)C=C(C)C3=O)c12 | 417 nM (active) | 

Assay: BET inhibitor-based combinations targeting novel dependencies in MECOM-rearranged (r) AML: OCI-AML3 cell line (AID 2202232); further: nearly all actives have a fitted effect of over 35% in size
Details: CellTiter-Glo luminescence, 48 h; Potency: OCI-AML3 viability; series mostly up to 46 µM
Summary of the method: as §1

Compound | Potency
Clc1ccc(C(Cn2ccnc2)OCc2c(Cl)cccc2Cl)c(Cl)c1 (stereo unspecified) | 10500 nM (active)
Nc1ccccc1NC(=O)c1ccc(CNc2nccc(-c3cccnc3)n2)cc1 | 1320 nM (active)
CC[C@H](Nc1ncnc2nc[nH]c12)c1nc2cccc(F)c2c(=O)n1-c1ccccc1 | 4680 nM (active)
COc1ccc(-c2nc3ccc(C4=NNC(=O)CC4C)cc3[nH]2)cc1 (stereo unspecified) | 18600 nM (active)
C[C@@H]1O[C@@H](O[C@@H]2\C=C/C=C\C=C/C=C\C[C@H](C)OC(=O)/C=C\[C@H]3O[C@@H]3C[C@H](O)C[C@]3(O)C[C@@H](O)[C@@H](C(=O)O)[C@H](C2)O3)[C@H](O)[C@H](N)[C@@H]1O | inactive
C[C@H](Nc1ncnc2nc[nH]c12)c1cc2cccc(Cl)c2c(=O)n1-c1ccccc1 | 934 nM (active)
COc1cccc2nc(-c3cccs3)nc(NN3C(=O)C=C(C)C3=O)c12 | 417 nM (active)

Assay: BET inhibitor-based combinations targeting novel dependencies in MECOM-rearranged (r) AML: MV-4-11 cell line (AID 2202233); further: nearly all actives have a fitted effect of over 45% in size
Details: MV-4-11 AML viability, CellTiter-Glo luminescence, 48 h; series mostly up to 46 µM
Summary of the method: (§2)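 First, 500 cells per well were seeded; next, drugs were pinned as 11-point doses; then plates sat 48 hr in the incubator; finally CellTiter-Glo was added and luminescence read, with AUC and Z-AUC computed.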

Compound | Potency
Clc1ccc(C(Cn2ccnc2)OCc2c(Cl)cccc2Cl)c(Cl)c1 (stereo unspecified) | 18600 nM (active)
Nc1ccccc1NC(=O)c1ccc(CNc2nccc(-c3cccnc3)n2)cc1 | 662 nM (active)
COc1ccc(-c2nc3ccc(C4=NNC(=O)CC4C)cc3[nH]2)cc1 (stereo unspecified) | 11800 nM (active)
C[C@@H]1O[C@@H](O[C@@H]2\C=C/C=C\C=C/C=C\C[C@H](C)OC(=O)/C=C\[C@H]3O[C@@H]3C[C@H](O)C[C@]3(O)C[C@@H](O)[C@@H](C(=O)O)[C@H](C2)O3)[C@H](O)[C@H](N)[C@@H]1O | inactive

Assay: BET inhibitor-based combinations targeting novel dependencies in MECOM-rearranged (r) AML: HNT-34 cell line (AID 2202234); further: nearly all actives have a fitted effect of over 35% in size
Details: HNT-34 AML viability, CellTiter-Glo luminescence, 48 h; series mostly up to 46 µM
Summary of the method: as §2

Compound | Potency
Clc1ccc(C(Cn2ccnc2)OCc2c(Cl)cccc2Cl)c(Cl)c1 (stereo unspecified) | 26300 nM (active)
COc1ccc(-c2nc3ccc(C4=NNC(=O)CC4C)cc3[nH]2)cc1 (stereo unspecified) | 8330 nM (active)
C[C@@H]1O[C@@H](O[C@@H]2\C=C/C=C\C=C/C=C\C[C@H](C)OC(=O)/C=C\[C@H]3O[C@@H]3C[C@H](O)C[C@]3(O)C[C@@H](O)[C@@H](C(=O)O)[C@H](C2)O3)[C@H](O)[C@H](N)[C@@H]1O | inactive
COc1cccc2nc(-c3cccs3)nc(NN3C(=O)C=C(C)C3=O)c12 | 263 nM (active)

Assay: BET inhibitor-based combinations targeting novel dependencies in MECOM-rearranged (r) AML: UCSD-AML1 cell line (AID 2202235); further: nearly all actives have a fitted effect of over 40% in size
Details: UCSD-AML1 AML cells viability, CellTiter-Glo, 48 h; series mostly up to 46 µM
Summary of the method: as §2

Compound | Potency
Clc1ccc(C(Cn2ccnc2)OCc2c(Cl)cccc2Cl)c(Cl)c1 (stereo unspecified) | inactive
Nc1ccccc1NC(=O)c1ccc(CNc2nccc(-c3cccnc3)n2)cc1 | 1320 nM (active)
CC[C@H](Nc1ncnc2nc[nH]c12)c1nc2cccc(F)c2c(=O)n1-c1ccccc1 | 5900 nM (active)
C[C@@H]1O[C@@H](O[C@@H]2\C=C/C=C\C=C/C=C\C[C@H](C)OC(=O)/C=C\[C@H]3O[C@@H]3C[C@H](O)C[C@]3(O)C[C@@H](O)[C@@H](C(=O)O)[C@H](C2)O3)[C@H](O)[C@H](N)[C@@H]1O | inactive
C[C@H](Nc1ncnc2nc[nH]c12)c1cc2cccc(Cl)c2c(=O)n1-c1ccccc1 | 1320 nM (active)
COc1cccc2nc(-c3cccs3)nc(NN3C(=O)C=C(C)C3=O)c12 | 105 nM (active)

Assay: BET inhibitor-based combinations targeting novel dependencies in MECOM-rearranged (r) AML: AML-191 cell line (AID 2202236; further: nearly all actives have a fitted effect of over 35% in size)
Details: AML-191 viability, CellTiter-Glo luminescence, 48 h; series mostly up to 46 µM
Summary of the method: as §1

Compound | Potency
COc1ccc2[nH]c(S(=O)Cc3ncc(C)c(OC)c3C)nc2n1 (stereo unspecified) | inactive
C[C@@H]1O[C@@H](O[C@@H]2\C=C/C=C\C=C/C=C\C[C@H](C)OC(=O)/C=C\[C@H]3O[C@@H]3C[C@H](O)C[C@]3(O)C[C@@H](O)[C@@H](C(=O)O)[C@H](C2)O3)[C@H](O)[C@H](N)[C@@H]1O | inactive
COc1cccc2nc(-c3cccs3)nc(NN3C(=O)C=C(C)C3=O)c12 | 148 nM (active)

Assay: BET inhibitor-based combinations targeting novel dependencies in MECOM-rearranged (r) AML: AML-194 cell line (AID 2202237; further: nearly all actives have a fitted effect of over 40% in size)
Details: AML-194 (MECOM-r AML) viability, CellTiter-Glo, 48 h; series mostly up to 46 µM
Summary of the method: as §1

Compound | Potency
Clc1ccc(C(Cn2ccnc2)OCc2c(Cl)cccc2Cl)c(Cl)c1 (stereo unspecified) | 18600 nM (active)
Nc1ccccc1NC(=O)c1ccc(CNc2nccc(-c3cccnc3)n2)cc1 | 1660 nM (active)
COc1ccc2[nH]c(S(=O)Cc3ncc(C)c(OC)c3C)nc2n1 (stereo unspecified) | inactive
C[C@@H]1O[C@@H](O[C@@H]2\C=C/C=C\C=C/C=C\C[C@H](C)OC(=O)/C=C\[C@H]3O[C@@H]3C[C@H](O)C[C@]3(O)C[C@@H](O)[C@@H](C(=O)O)[C@H](C2)O3)[C@H](O)[C@H](N)[C@@H]1O | inactive
COc1cccc2nc(-c3cccs3)nc(NN3C(=O)C=C(C)C3=O)c12 | 263 nM (active)
